Measured values: ChEMBL document CHEMBL1157539, “Thousands of chemical starting points for antimalarial lead identification” (Nature, 2010)

Tested on: HepG2
Assay: GSK_TCMDC: Percent inhibition of human HepG2 cell line. Test compounds present at 10uM.
Format: functional

Structure (SMILES)	Inhibition [%]
O=C(Nc1ccc(N2CCN(Cc3ccccc3Cl)CC2)cc1)c1ccc([N+](=O)[O-])o1	100
CC(=NNC(S)=NC(c1ccccc1)c1ccccc1)c1ccccn1	45
Cc1cc(C(=O)N[C@H]2CCN(Cc3ccc(OCCCN(C)C)cc3)C2)ccc1Br.O=C(O)C(F)(F)F	88
Cc1ccc(C)c2sc(N(CCCn3ccnc3)C(=O)C=Cc3cccs3)nc12.Cl	20
CCCCCc1cc(O)c2c(c1)OC(C)(C)C=C2C1=CCN(Cc2ccsc2)CC1	20
CCOc1cc(C(=O)N[C@@H](Cc2ccccc2)[C@H](O)CNCc2cc(OC)cc(OC)c2)cc(N2CCCCS2(=O)=O)c1.Cl	0
Cc1nc2ccc(Nc3nccc(-c4c(-c5cccc(NC(=O)c6c(F)cccc6F)c5)nn5ccccc45)n3)cc2nc1C	55
O=[N+]([O-])c1cc(/C=N/Nc2nc3nonc3nc2Nc2ccc(F)cc2)c(Cl)cc1Cl	5
Cc1cccc2nc(-c3ccc(-c4cccc(CNCCNC(=O)c5ccnn5C)c4)cc3)[nH]c12.O=C(O)C(F)(F)F	17
CO/C(=C\C=C\c1cc2cc(Cl)c(Cl)cc2[nH]1)C(=O)Nc1ccc(NCCN(C)C)nc1.Cl	27
Cc1nc2nc(N)nc(N)c2c(C)c1Cc1ccc(O)cc1.Cl	64
Cc1ccc(NC(=O)c2ccc3ncccc3c2)cc1OC1CCN(C(C)C)C1.O=C(O)C(F)(F)F (stereo not drawn)	12
COc1c(C2CCN(CCCCNC(=O)c3ccc(-c4ccc(C(F)(F)F)cc4)c(C(=O)OC(C)C)c3)CC2)ccc2c1CCCC2	24
